The text below walks through data of PubChem BioAssay AID1486 (The Scripps Research Institute Molecular Screening Center, 2009).

“And” between values parts separate entries of the source, which are not always exact repeats. Identical values can stand only once. The campaign covered roughly 220,000 compounds. About 2,400 (1.1%) were called active.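 Rule for the calls: active = inhibition above a per-campaign cutoff, the mean inhibition of all tested compounds plus 3 SD (cut at about 27% in these data); inactive = the rest.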 Many of the other results were omitted from the sample, so actives are more common in it than they were.

The test in a line: growth loss in parental Ba/F3 cells – cell-based, murine pro-B, CellTiter-Glo luminescence, counter-screen for JAK2V617F inhibitor project (AID 1486).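 Note: 0% = DMSO wells and 100% = JAK Inhibitor I control wells.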 The following applies: Ba/F3 parental viability, CellTiter-Glo ATP luminescence; at 5.6 µM; active compounds read high. Background: In ATP-based viability assays light output follows the ATP content of the culture.
One may read the inhibition as the relative decrease from the control value, in per cent. With `O=C(Nc1ccc(Cl)cc1)N1CCc2[nH]c3ccccc3c2C1`, the inhibition is 4.99% (inactive). The result for `COCC(C)n1c(C)cc(C(=O)COc2ccc(C)nc2[N+](=O)[O-])c1C` (stereo unspecified) reads 3.84% (inactive); that for `Cc1cc(OCCN2CCCC2)cc(C(C)C)c1`, 93.8% (active). As for `Cc1ccc(CNC(=O)C2CC(c3ccccc3[N+](=O)[O-])=NO2)o1` (stereo unspecified), the inhibition was 0.33% (inactive). Turning to `CCOC(=O)N1CCN(C(c2cccnc2)c2ccc3cccnc3c2O)CC1` (stereo unspecified), the inhibition was 35.8% (active). `O=C(COC(=O)CCc1nc2ccccc2c(=O)[nH]1)Nc1ccc(N2CCOCC2)cc1`: the inhibition is -2.42% (inactive). Consider `CCOc1cccc(-n2nnnc2-c2ccc(OC)cc2)c1`, for which the inhibition was 56.8% (active). For `COc1ccc(N2C(=O)CNC2=S)cc1` the value was 2.23% (inactive). As for `Cc1ccc2cc(/C=N/NC(=O)[C@@H]3CCCN3)c(Cl)nc2c1`, the inhibition is 0.27% (inactive). For `COc1ccc(C(=O)CN(C(=O)c2ccc(Cl)cc2)N2C(=O)c3ccccc3C2=O)cc1` the value was -0.72% (inactive); for `COC(=O)c1cc(NC(=O)c2ccco2)ccc1N1CCOCC1`, 1.48% (inactive). Take `CC(=O)NC(=S)Nc1ccc(NC(=S)NC(=O)c2ccc([N+](=O)[O-])cc2)cc1`: the inhibition was -2.36% (inactive).

With `COc1ccccc1NC1=NC(c2ccc(Cl)cc2)N=C(N)N1` (stereo unspecified), the inhibition is 81.1% (active). For `CCOC(=O)N1CCN(S(=O)(=O)c2ccc(C(=O)Nc3ccc(F)cc3F)cc2)CC1`, the inhibition is 53.5% (active). For `Cc1cc(/C=N/Nc2ccc([N+](=O)[O-])cn2)c(C)n1-c1cccc(C(=O)O)c1` the value was -1.49% (inactive); for `COc1ccc(-c2csc(Cc3nc(O)cs3)n2)cc1`, 2.47% (inactive); for `COc1ccc(CCNC(=O)CC2SC(=Nc3cc(C)cc(C)c3)NC2=O)cc1OC` (stereo unspecified), 2.92% (inactive). The result for `COCCCNC(=O)Cn1cc(/C=C(\C#N)C(=O)N2CCN(c3ccccc3)CC2)c2ccccc21` reads 2.71% (inactive); that for `CCOC(=O)c1ccc(NC(=O)Cn2nnc(-c3ccc(C)cc3)n2)cc1`, 1.76% (inactive). For `Cc1cc(NC(=O)CSc2nc3cc(Cl)ccc3c(=O)n2Cc2ccco2)no1` the value was 8.02% (inactive). In the case of `Cc1ccc(C2NC(C(=O)O)CS2)cc1` (stereo unspecified), the inhibition was 4.83% (inactive).

Turning to `Cc1ccc(C(=O)C[n+]2cc(-c3ccccc3)n3c2CCCCC3)cc1`, the inhibition was 70.7% (active) and 65.4% (active).

As for `O=C(O)CCC(=O)Nc1nc2ccc([N+](=O)[O-])cc2s1`, the inhibition is 3.87% (inactive).

On to `COc1cc(/C=C2/C(=O)ON=C2C)ccc1OCc1ccccc1F`, for which the inhibition was 5.96% (inactive). For the molecule `Cn1c(=O)c2c(nc(NCCc3ccccc3)n2Cc2ccccc2)n(C)c1=O`, the inhibition was 6.77% (inactive). For `COc1cc(C2CC(=O)c3cnc(NC(C)=O)nc3C2)cc(OC)c1OC` (stereo unspecified) the value was 2.9% (inactive).
